Reference: PubChem BioAssay (NCATS)
Results filed as inconclusive are left out. Activity calls are given as the source filed them. Calls come from the whole dose curve; as a rule, active = well fitted curve in the direction sought with a large enough effect; inconclusive = small, poorly fitted or top-dose-only effect, or another doubt; inactive = no such curve, though single readings can be large; an effect the other way counts as inactive or inconclusive.

Assay: qHTS of pediatric cancer cell lines to identify multiple opportunities for drug repurposing: Primary screen for OHS-50 cells (AID 1347103); note: nearly all actives have a fitted effect of over 40% in size;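 for activity change, negative = cytotoxic: plate controls were DMSO neutral control for no effect and bortezomib positive control for full effect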
Conditions: OHS-50 osteosarcoma viability, CellTiter-Glo luminescence, 48 h; series mostly up to 57.3 µM; activity change, negative = cytotoxic: at the top concentration
Method in brief: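 Cells (500-1,000/well) rested 5 h, then received compounds for 48 h; metabolically active cells were measured by CellTiter-Glo luminescence. Final concentrations spanned up to 46 µM (MIPE, 11-point) or 0.59 nM-46 µM (NPC, 8-point) in primary screens, 11-point in follow-ups.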
Potency is the fitted concentration of half-maximal effect.

Structure (SMILES)	Potency	activity change, negative = cytotoxic
CCc1c2c(nc3ccc(O)cc13)-c1cc3c(c(=O)n1C2)COC(=O)[C@]3(O)CC	0.0086 µM (active)	
Cc1ccc(C(=O)Nc2cccc(C(F)(F)F)c2)cc1-c1ccc2nc(NCCN3CCOCC3)ncc2c1	3.85 µM (active)	
CN1CCN(c2ccc3nc(-c4c(N)c5c(F)cccc5[nH]c4=O)[nH]c3c2)CC1	1.72 µM (active)	
COc1cc(C)c(Sc2cnc(NC(=O)c3ccc(CNC(C)C(C)C)cc3)s2)cc1C(=O)N1CCN(C(C)=O)CC1 (stereo not given)	2.43 µM (active)	
CC(C)c1ccccc1Cc1cc(C(=O)Nc2ccc(S(=O)(=O)c3ccccc3C(C)(C)C)cc2)c(O)c(O)c1O	24.3 µM (active)	
CNC(=O)c1ccccc1Nc1nc(Nc2ccc(N3CCOCC3)cc2OC)ncc1Cl	0.306 µM (active)	
Nc1nc(NCCNc2ncc(-n3ccnc3)c(-c3ccc(Cl)cc3Cl)n2)ccc1[N+](=O)[O-]	19.3 µM (active)	
COc1ccc(CC2c3cc(OC)c(OC)cc3CC[N+]2(C)CCC(=O)OCCCCCOC(=O)CC[N+]2(C)CCc3cc(OC)c(OC)cc3C2Cc2ccc(OC)c(OC)c2)cc1OC (stereo not given)		9.58% [at 11.5 µM] (inactive)
Cc1ccc2nc(NC(=O)CSc3nc4c(c(=O)n3-c3ccccc3)SCC4)sc2c1	13.7 µM (active)	
O=C(O)c1ccc2c(c1)nc(Nc1cccc(Cl)c1)c1ccncc12	3.06 µM (active)	
Cc1cn(-c2cc(NC(=O)c3ccc(C)c(Nc4nccc(-c5cccnc5)n4)c3)cc(C(F)(F)F)c2)cn1		-8.07% (inactive)
CCOc1cc2ncc(C#N)c(Nc3ccc(F)c(Cl)c3)c2cc1NC(=O)C=CCN(C)C	0.137 µM (active)	
CC(C)(C)c1cc(C(C)(C)C)c(NC(=O)c2c[nH]c3ccccc3c2=O)cc1O		8.73% (inactive)
CCS(=O)(=O)c1cccc(-c2cc(C(=O)NC3CCN(C)CC3)c(C)c3[nH]c4ncc(C)cc4c23)c1	0.769 µM (active)	
C#Cc1cccc(Nc2ncnc3cc(OC)c(OCCCCCCC(=O)NO)cc23)c1	0.485 µM (active)	
CC(C)c1ccc(Cn2ccc3c4c(N)nc(NC5CC5)nc4ccc32)cc1	4.85 µM (active)	
Cc1ccc(S(=O)(=O)Nc2cc(Cl)ccc2C(=O)Nc2nc(-c3ccccc3)cs2)cc1	8.63 µM (active)	
COc1ccc(CC2SC(=O)NC2=O)cc1C(=O)NCc1ccc(C(F)(F)F)cc1 (stereo not given)		-16.2% (inactive)
CC[C@@]1(O)C(=O)OCc2c1cc1n(c2=O)Cc2cc3cc(O)ccc3nc2-1	0.0343 µM (active)	
C=CC(=O)Nc1cc2c(Nc3ccc(F)c(Cl)c3)ncnc2cc1C#CC(C)(C)N1CCN(C)CC1	3.85 µM (active)	
Cc1cc(N2CCOCC2)cc2[nH]c(-c3c(NC[C@@H](O)c4cccc(Cl)c4)cc[nH]c3=O)nc12	0.0968 µM (active)	
COc1ccc(C(=O)CC2(O)C(=O)Nc3c(Cl)ccc(Cl)c32)cc1 (stereo not given)	4.32 µM (active)	
O=C(C=Cc1cccc(S(=O)(=O)Nc2ccccc2)c1)NO	3.95 µM (active)	
CNC(=O)c1cc(Oc2ccc(NC(=O)Nc3cc(C(C)(C)C)nn3-c3ccc4ncccc4c3)c(F)c2)ccn1	27.3 µM (active)	

Assay: qHTS of pediatric cancer cell lines to identify multiple opportunities for drug repurposing: Primary screen for RD cells (AID 1347104); note: nearly all actives have a fitted effect of over 55% in size;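 for activity change, negative = cytotoxic: plate controls were DMSO for no effect and bortezomib for full effect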
Conditions: RD rhabdomyosarcoma viability, CellTiter-Glo luminescence, 48 h; series mostly up to 46 µM; activity change, negative = cytotoxic: at the top concentration
Method in brief: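 Quantitative HTS format: each compound titrated (MIPE 11 points from 0.78 nM, NPC 8 points from 0.59 nM) onto cells plated 5 hours earlier. After 48 h at 37 degrees C, CellTiter-Glo luminescence was recorded.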

Structure (SMILES)	Potency	activity change, negative = cytotoxic
CCN1CCN(Cc2ccc(-c3cc4c(N[C@H](C)c5ccccc5)ncnc4[nH]3)cc2)CC1	0.0074 µM (active)	
CNC(=O)c1ccc(N2C(=S)N(c3cnc(C#N)c(C(F)(F)F)c3)C(=O)C23CCC3)cc1F	5.9 µM (active)	
Cc1ccc(C(=O)Nc2cccc(C(F)(F)F)c2)cc1-c1ccc2nc(NCCN3CCOCC3)ncc2c1	5.9 µM (active)	
CCc1cc2c(cc1N1CCC(N3CCOCC3)CC1)C(C)(C)c1[nH]c3cc(C#N)ccc3c1C2=O		-59.5% (inactive)
Clc1cccc(-c2nnnn2Cc2cccnc2)c1Cl		0.674% (inactive)
COc1cc(C)c(Sc2cnc(NC(=O)c3ccc(CNC(C)C(C)C)cc3)s2)cc1C(=O)N1CCN(C(C)=O)CC1 (stereo not given)	14.8 µM (active)	
CN1CCN(Cc2ccc(NC(=O)Nc3ccc(Oc4cc(NC(=O)C5CC5)ncn4)cc3)cc2C(F)(F)F)CC1	0.662 µM (active)	
O=C(c1cncc(Br)c1)N1CCC(N2CCCC2)CC1		4.88% (inactive)
CNC(=O)c1ccccc1Nc1nc(Nc2ccc(N3CCOCC3)cc2OC)ncc1Cl	0.469 µM (active)	
Nc1nc(NCCNc2ncc(-n3ccnc3)c(-c3ccc(Cl)cc3Cl)n2)ccc1[N+](=O)[O-]	14.8 µM (active)	
COc1ccc(CC2c3cc(OC)c(OC)cc3CC[N+]2(C)CCC(=O)OCCCCCOC(=O)CC[N+]2(C)CCc3cc(OC)c(OC)cc3C2Cc2ccc(OC)c(OC)c2)cc1OC (stereo not given)		4.63% [at 9.22 µM] (inactive)
O=C(O)c1ccc2c(c1)nc(Nc1cccc(Cl)c1)c1ccncc12	9.35 µM (active)	
CC(C)(O)CCc1ccc(OCc2cc(-c3cccc(OC(F)F)c3)c3ncccc3c2)cc1		-0.169% (inactive)
C1=CCOCc2cc(ccc2OCCN2CCCC2)Nc2nccc(n2)-c2cccc(c2)OCC1	11.8 µM (active)	
C=C1C(=CC=C2CCCC3(C)[C@@H]([C@H](C)C=CC=CC(O)(CC)CC)CC[C@@H]23)C[C@@H](O)C[C@@H]1O (stereo not given in full)	26.4 µM (active)	
CCOc1cc2ncc(C#N)c(Nc3ccc(F)c(Cl)c3)c2cc1NC(=O)C=CCN(C)C	0.526 µM (active)	
CC(C)(C)c1cc(C(C)(C)C)c(NC(=O)c2c[nH]c3ccccc3c2=O)cc1O		-3.6% (inactive)
CCS(=O)(=O)c1cccc(-c2cc(C(=O)NC3CCN(C)CC3)c(C)c3[nH]c4ncc(C)cc4c23)c1	2.64 µM (active)	
C#Cc1cccc(Nc2ncnc3cc(OC)c(OCCCCCCC(=O)NO)cc23)c1	0.187 µM (active)	
CC(C)c1ccc(Cn2ccc3c4c(N)nc(NC5CC5)nc4ccc32)cc1	14.8 µM (active)	
Cc1ccc(S(=O)(=O)Nc2cc(Cl)ccc2C(=O)Nc2nc(-c3ccccc3)cs2)cc1	10.5 µM (active)	
COc1ccc(CC2SC(=O)NC2=O)cc1C(=O)NCc1ccc(C(F)(F)F)cc1 (stereo not given)		-22.8% (inactive)
C=CC(=O)Nc1cc2c(Nc3ccc(F)c(Cl)c3)ncnc2cc1C#CC(C)(C)N1CCN(C)CC1	5.9 µM (active)	
COc1ccc(C(=O)CC2(O)C(=O)Nc3c(Cl)ccc(Cl)c32)cc1 (stereo not given)	5.9 µM (active)	
O=C(C=Cc1cccc(S(=O)(=O)Nc2ccccc2)c1)NO	9.59 µM (active)	
CNC(=O)c1cc(Oc2ccc(NC(=O)Nc3cc(C(C)(C)C)nn3-c3ccc4ncccc4c3)c(F)c2)ccn1	10.5 µM (active)	
